Bioassay records deposited in PubChem by several laboratories.
Rows were chosen to be rich in hits. Some 27% of all compounds tested hit in one or more screens of this group.
CYP2C9 act = human CYP2C9 activators, primary screen, biochemical, luminescence; activation factor at 5 µM; 96,000 compounds, 1.4% hits; recombinant CYP2C9, luciferin-H conversion; stronger effect = higher value; factor 1 = untreated enzyme, 0 = blocked; AID 1024, 2008; Cytochrome P450 2C9 (Homo sapiens), P11712;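 active = activation factor of 2 or more for CYP2C9 at a 5 µM dose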;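 also: 0 = sulfaphenazole-blocked wells and 1 = vehicle-only wells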
CYP2C19 inh = blockers of cytochrome P450 2C19 activity – biochemical, luminescence, ADME assay, primary screen | P33261 | CYP2C19 Supersomes, luciferin-H EGE luminescence, 30 min | inhibition, % at 5 µM | 96,000 compounds, 21% hits | AID 778, 2007;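 active = CYP2C19 inhibition above a set limit at 5 µM in the primary screen, cut at about 50% in these data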;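 also: plate controls were negative control wells for no effect and 2.5 mM tranylcypromine positive control for full effect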
CYP2C19 activ = human CYP2C19 activators, primary screen, biochemical, luminescence; Cytochrome P450 2C19 (Homo sapiens), P33261; recombinant CYP2C19, luciferin-H EGE luminescence; stronger effect = higher value; 0 = fully inhibited enzyme, 1 = untreated enzyme; activation factor at 5 µM; 96,000 tested, under 10 active;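 active = activation factor of at least 2 at 5 µM in the primary screen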;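 also: 0 = wells with 2.5 mM tranylcypromine and 1 = vehicle-only wells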
CYP2C9 inh = blockers of cytochrome P450 2C9 activity – biochemical, luminescence, ADME assay, primary screen. inhibition, % at 5 µM. AID 777, 2007. 96,000 compounds, 20% hits. CYP2C9 Supersomes, luciferin-H conversion. P11712;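 active = blocking of liver enzyme CYP2C9 beyond about 50% at 5 µM, limit read from the data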
Cav3 T inh = Cav3.2 calcium influx blockers – cell-based, Fluo-4 calcium fluorescence, FDSS, MLSMR library, primary screen; B-score at 10 µM; 100,000 compounds, 4% hits; Cav3.2-expressing cells; stronger effect = lower value; Voltage-dependent T-type calcium channel subunit alpha-1H (Homo sapiens), O95180;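 active = single-dose well whose peak fluorescence ratio is a statistical outlier from its plate by either plate-standardised score or position-corrected B-score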
An asterisk follows results filed as active; . = no result given.

SMILES	CYP2C9 act	CYP2C19 inh	CYP2C19 activ	CYP2C9 inh	Cav3 T inh
OC1CC(c2ccco2)NC2(CCCCC2)C1 (stereo unspecified)	1.3	-18	1.2	-26	-0.18
O=C(OCCN1CCCCC1)c1ccc(Cl)cc1	0.9	45	0.5	14	0.096
COCC(C)n1c(-c2ccc3c(c2)NC(=O)CO3)csc1=Nc1ccc(OC(F)F)cc1 (stereo unspecified)	0.3	16	0.8	69*	-1.8
N#Cc1c2c(c(=S)n(-c3ccccc3)c1N)CCCC2	0.4	22	0.8	57*	-0.94
O=C(Nc1nc(-c2ccccc2)ns1)c1cccs1	0.8	2	1	18	-3.4
CCOC(=O)n1c(=O)n(Cc2ccc(Cl)cc2Cl)c2ccccc21	0.8	63*	0.4	19	.
Cc1sc(=NC(=O)c2ccco2)n(C)c1-c1ccccc1	0.3	40	0.6	65*	-0.57
O=C(Nc1ccc(Cl)cc1)N1CCN(c2ccccc2)CC1	.	.	.	.	-2.4
CSc1ccccc1-n1nnnc1SCC(=O)NCc1cccs1	.	.	.	.	2.2
Cc1sc2ncnc(SCC(=O)N3CCCC3=O)c2c1C	0.4	59*	0.4	63*	0.48
COc1cc(S(=O)(=O)N(C)C)ccc1F	.	.	.	.	0.61
COc1ccc(C(=O)CSc2nnnn2Cc2ccccc2)cc1	0.6	60*	0.4	37	-0.75
Cc1cc(C)nc(Nc2n[nH]c(-c3ccccc3Br)n2)n1	0.3	18	0.8	74*	-0.39
CC1(C)SCC2C(=O)N3C(CSC3(C)C)C(=O)N21 (stereo unspecified)	0.9	14	0.9	10	0.45
COc1ccc(-n2c(N)c(Br)c(=O)[nH]c2=O)cc1	1	-3	1	4	-0.15
Cc1ccc2cccc(OC(=O)c3ccc4c(c3)OCCO4)c2n1	1.1	6	0.9	-9	-0.0039
C=CCN(C(=O)CNC(=O)c1ccco1)C(C(=O)NC1CCCCC1)c1ccccc1 (stereo unspecified)	0.3	83*	0.2	70*	0.22
CN(C)S(=O)(=O)c1cccc(NC(=O)Cn2cnc3ccccc3c2=O)c1	0.2	43	0.6	84*	-2.4
Cc1cc(C)c(S(=O)(=O)Nc2cccnc2)c(C)c1	0.7	22	0.8	26	0.23
O=S(=O)(c1cccc2cccnc12)N1CCN(Cc2ccc3c(c2)OCO3)CC1	2.5*	46	0.5	-150	0.088
COC(=O)c1ccc([C@H]2C=C(C(=O)O)O[C@@H](OCc3ccc(CO)cc3)C2)cc1	.	.	.	.	0.15
O=C(/C=C/Nc1ccccc1)c1ccccc1	0.7	55*	0.5	34	.
Cc1onc(-c2ccccc2)c1C(=O)Nc1ccnn1C1CCCCC1	0.6	37	0.6	41	-0.66
O=C(Nc1ccc(N2CCN(C(=O)c3ccc(Cl)cc3)CC2)cc1)c1ccc2c(c1)OCCO2	1.1	-4	1	-6	0.36
CCCn1nnc(NC(=O)c2cc(Br)ccc2OC)n1	3.6*	74*	0.3	-260	-0.41
SMILES	CYP2C9 act	CYP2C19 inh	CYP2C19 activ	CYP2C9 inh	Cav3 T inh
CCOC(=O)c1ccccc1NC(=O)CSc1nnc(Cc2cccn2C)n1-c1ccc(F)cc1	0.4	24	0.8	57*	-5.5*
O=C(c1c(Cl)nc2sccn12)N(C(=O)c1c(Cl)nc2sccn12)c1ccc(Cl)cn1	0	100*	0	100*	-0.58
CCOC(=O)C1CCCN(C(=O)c2cc3nc(-c4cccc(OC)c4)cc(C(F)(F)F)n3n2)C1 (stereo unspecified)	0.2	86*	0.1	84*	-2.6
O=C(NCCCN1CCOCC1)c1ccc(-n2nc(C(F)(F)F)cc2-c2cccs2)cc1	0.3	42	0.6	65*	-0.19
O=C(C1CC1c1ccccc1)N1CCN(c2cccc(Cl)c2)CC1 (stereo unspecified)	0.5	60*	0.4	47	-3.2
O=C(Nc1cccnc1Cl)c1ccc(S(=O)(=O)N2CCCCCC2)cc1	0.7	-8	1.1	27	.
Cc1ccc(Nc2nnc(SCC(=O)NCc3ccco3)s2)cc1	0.4	44	0.6	58*	-1.1
Cc1onc(-c2c(Cl)cccc2Cl)c1C(=O)NCCc1ccc(S(N)(=O)=O)cc1	0.3	33	0.7	73*	0.0096
O=C(Nc1ccc(-c2csc(Nc3ccccc3)n2)cc1)c1cc([N+](=O)[O-])cc(C(F)(F)F)c1	.	.	.	.	-2.3
Cc1c(C(=O)OCC(=O)c2ccc3c(c2)OCCO3)oc2ccccc12	1.5	14	0.9	-50	-2.2
Cc1ccccc1CS(=O)(=O)CCC(=O)NCc1ccccn1	1.2	8	0.9	-16	0.076
Cc1ccc(-c2nc3ccsc3c(=O)o2)cc1	0.7	23	0.8	31	-1.4
O=C(O)C1C2CCC(O2)C1C(=O)Nc1cnn(Cc2ccccc2)c1 (stereo unspecified)	0.8	83*	0.2	20	-0.34
Cc1noc(C)c1COC(=O)CCC(=O)c1ccc(F)cc1	0.9	30	0.7	11	-0.38
O=C(Nc1ccc(S(=O)(=O)N2CCCCC2)cc1)c1ccccc1Cl	0.7	22	0.8	33	-2.7
CCC(C)c1ccccc1NC(=O)COC(=O)c1ccc(C)c(NC(=O)c2ccco2)c1 (stereo unspecified)	0.6	75*	0.3	44	-0.49
O=C(Nc1ccc2c(c1)CCC2)c1ccc(Br)o1	1.2	76*	0.2	-18	-2.2
O=C(c1ccccc1F)N1CCN(S(=O)(=O)c2ccc(S(=O)(=O)N3CCCCC3)cc2)CC1	0.9	80*	0.2	9	0.062
CN(c1ncc(C(F)(F)F)cc1Cl)n1cc(C(=O)O)c2ccccc2c1=O	0.8	-9	1.1	19	0.0086
COc1ccc(NC(=S)NCCc2ccccc2OC)c(OC)c1	1.1	99*	0	-12	-1.2
COc1ccc(C)cc1S(=O)(=O)N(CC(=O)O)c1ccc(C)cc1	0.6	15	0.9	36	-0.62
CCC1(CC)Cc2ccccc2C(Nc2c(C)n(C)n(-c3ccccc3)c2=O)=N1	0.9	9	0.9	14	0.18
CC(C)(C)c1ccc(C(=O)NNC(=O)c2cccc(Br)c2)cc1	1.3	-11	1.1	-31	-0.41
CN(Cc1ccccc1)S(=O)(=O)c1ccc2c(c1)n(C)c(=O)n2C	1	65*	0.3	4	-0.19
CC(CCc1ccccc1)NC(=O)/C=C/c1ccccc1 (stereo unspecified)	0.5	52*	0.5	46	0.47
O=C(NCc1ccccc1)C(c1ccccc1)N(Cc1ccc2c(c1)OCO2)C(=O)Cc1cccs1 (stereo unspecified)	.	.	.	.	-1.9*
